Shown are actives, neighbours in structure and some others; about 1.6% of the full set was active somewhere.
RXFP1 antagonist – qHTS Assay for Antagonists of the Relaxin Receptor RXFP1; Relaxin receptor 1 (Homo sapiens), Q9HBX9; HEK293-RXFP1, relaxin-stimulated cAMP HTRF, 30 min; active compounds read low; activity change, negative = inhibition, % at 57.5 µM; actives 0.59% (n = 350,000);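 active = activity change of -60% or lower, but not beyond a set lower limit; inconclusive = change between -60% and -40%, or beyond the set limit; inactive = change above -40%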; note: % is set by controls: 0 for no effect and ±100 for the full control effect
Target sequence (Q9HBX9 whole entry, looked up): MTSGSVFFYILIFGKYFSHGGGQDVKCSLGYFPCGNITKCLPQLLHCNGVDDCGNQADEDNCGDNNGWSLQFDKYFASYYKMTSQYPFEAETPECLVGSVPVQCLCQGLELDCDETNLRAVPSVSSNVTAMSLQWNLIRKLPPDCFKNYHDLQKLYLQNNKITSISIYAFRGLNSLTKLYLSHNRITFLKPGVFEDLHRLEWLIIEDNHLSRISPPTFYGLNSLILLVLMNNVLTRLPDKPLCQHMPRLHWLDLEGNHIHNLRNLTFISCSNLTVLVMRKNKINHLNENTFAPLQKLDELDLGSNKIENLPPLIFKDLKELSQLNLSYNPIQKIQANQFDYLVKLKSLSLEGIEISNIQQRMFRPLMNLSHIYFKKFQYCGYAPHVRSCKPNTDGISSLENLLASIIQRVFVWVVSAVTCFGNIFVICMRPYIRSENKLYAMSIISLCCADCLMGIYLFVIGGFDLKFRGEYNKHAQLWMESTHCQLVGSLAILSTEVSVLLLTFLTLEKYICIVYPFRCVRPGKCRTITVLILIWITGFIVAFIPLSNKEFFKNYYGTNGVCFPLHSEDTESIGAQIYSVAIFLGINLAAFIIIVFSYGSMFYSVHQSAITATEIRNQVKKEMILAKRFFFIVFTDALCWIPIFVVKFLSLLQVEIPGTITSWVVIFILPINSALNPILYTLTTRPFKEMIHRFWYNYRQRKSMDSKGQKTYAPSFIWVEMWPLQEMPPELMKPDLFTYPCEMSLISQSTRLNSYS
gsp antag – qHTS for Antagonists of gsp, the Etiologic Mutation Responsible for Fibrous Dysplasia/McCune-Albright Syndrome: qHTS | Potency, µM (top dose mostly 76.9 µM), for inactives: at the highest dose activity change, negative = inhibition, usual class: inhibitors | actives 0.4% (n = 340,000) | gsp-mutant cells, cAMP HTRF, 30 min; calls by dose curve; cell line not stated here;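 note: intracellular cAMP measured with PDE inhibitor Ro 20-1724 present during compound exposure; potency is the fitted concentration of half-maximal effect; % is set by controls: 0 for no effect and ±100 for the full control effect; nearly all actives have a fitted effect of over 65% in size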
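HTRF cAMP read-out (cAMP-d2 plus anti-cAMP antibody-K in lysis buffer, 30 min RT). Before lysis, cells are exposed to compounds with […] for 30 min at 37C in DPBS containing Ca/Mg, BSA and Tween 20.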
gsp ag – qHTS for Agonist of gsp, the Etiologic Mutation Responsible for Fibrous Dysplasia/McCune-Albright Syndrome: qHTS; gsp mutant cells, cAMP HTRF, 30 min; actives 0.13% (n = 340,000); Potency, µM (doses to about 76.9 µM), for the others: top-dose activation (cAMP increase), usual class: activators; AID 624287, 2012; active = well fitted activation curve with a large enough effect; inconclusive = small, poorly fitted or top-dose-only effect, or another doubt; inactive = no such curve, though single readings can be large or run the other way; cell line not stated here;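 note: phosphodiesterase inhibitor Ro 20-1724 added with compounds to block cAMP breakdown; potency is the fitted concentration of half-maximal effect; nearly all actives have a fitted effect of over 60% in size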
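Cells in DMEM/10% FBS with G418 were pretreated with compounds in DMSO plus […] (300 uM stock) for 30 min at 37C. cAMP was measured by HTRF (cAMP-d2 plus anti-cAMP antibody-K) after 30 min at room temperature.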
RXFP1 ag – qHTS Assay for Agonists of the Relaxin Receptor RXFP1; actives 0.3% (n = 370,000); Potency, µM (doses to about 57.5 µM), for inactives: top-dose activation, usual class: activators; AID 2676, 2010; HEK293T-RXFP1 cAMP TR-FRET, 30 min; response scale: percent of porcine relaxin response, buffer zero; active = well fitted activation curve with a large enough effect; inconclusive = small, poorly fitted or top-dose-only effect; note: potency is the fitted concentration of half-maximal effect; % is set by controls: 0 for no effect and ±100 for the full control effect; nearly all actives have a fitted effect of over 60% in size
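HEK293 cells stably expressing RXFP1, treated 30 min at 37C with compounds plus PDE4 inhibitor Ro 20174; cAMP measured by HTRF TR-FRET. Normalized to buffer and 29 nM porcine relaxin; EC50 by Hill fit.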
Giardia kill – Small Molecules that selectively kill Giardia lamblia: qHTS; Giardia lamblia trophozoite viability; actives 0.15% (n = 340,000); AID 540267, 2011; activity change, % at 7.66 µM, hits read low; in the data active = activity change below about -80%; inconclusive = between about -30% and that limit;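 note: parasites exposed to compound for two days anaerobically before the ATP read; % is set by controls: 0 for no effect and ±100 for the full control effect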
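Giardia lamblia trophozoites (100 cells/well) were incubated with compounds for 48 h at 37 deg C under anaerobic conditions. Viability was read as ATP content by one-step luminescence after 15-30 min at room temperature.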
FBPA coupling cs – qHTS Assay for Inhibitors of Fructose-1,6-bisphosphate Aldolase from Giardia Lamblia: Coupling assay counterscreen. coupling enzyme system counterscreen, AmpLite Red fluorescence. activity change, negative = inhibition, % at 58.2 µM, hits read low. actives 0.67% (n = 290,000); in the data active = activity change below about -30%; note: % is set by controls: 0 for no effect and ±100 for the full control effect
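Coupling enzymes only (glyceraldehyde-3-phosphate) + compound, at 57.5 uM final, 10 min RT; add substrate/coupling/AmpLite Red mix, 20 min RT; fluorescence ex 525/em 598 nm. Actives flag coupling-system interference.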
The depositor's hits bear a star; ? = inconclusive; nt = not tested or not shown; ! = a repeat was not active; [ ] = dose if it differs, or a comment.

SMILES	RXFP1 antagonist	gsp antag	gsp ag	RXFP1 ag	Giardia kill	FBPA coupling cs
O=C(Nc1cccc(NC(=O)c2ccccc2Cl)c1)c1ccc([N+](=O)[O-])o1	30	40µM*	-20%	-1%	-103*	-8
CCOc1ccccc1NS(=O)(=O)c1cccs1	0	-1%	-8%	0%	-9	-41*
O=C1C([N+](=O)[O-])=C(O)c2cccc3cccc1c23	nt	nt	nt	?	nt	-51*
Cc1ccc(CNC(=O)CCCCCn2c(=O)c3sccc3n(CC(=O)Nc3ccc(C)c(F)c3)c2=O)cc1	-4	nt	nt	32µM*	nt	nt
CCOC(=O)c1ccc(NC(=O)c2ccc3c(c2)C(=O)N(Cc2cccnc2)C3=O)cc1	-13	35µM*	?	4%	15	nt
CCOc1cc(CNCCO)cc(Br)c1OCc1ccccc1Cl	-74*	10%	-1%	-1%	25	1
COc1cc2c(cc1OC)CN(Cc1nc3ccsc3c(=O)[nH]1)CC2	3	16%	0%	1%	-5	-43*
Cc1cc2c(NC(=O)CC(C)(C)CC(=O)O)cccc2nn1	1	6%	26%	8%	4	-36*
Brc1nnc2n1-c1ccccc1Sc1ccccc1-2	-9	?	0%	1%	14	2
Cc1noc(C)c1S(=O)(=O)N(C)C[C@H]1Oc2ccc(NC(=O)NC(C)C)cc2C(=O)N([C@H](C)CO)C[C@@H]1C	nt	11%	nt	nt	21	nt
COc1ccc(/C=C2/SC(=S)N(c3ccc(S(=O)(=O)Nc4nccs4)cc3)C2=O)cc1	-80*	32µM*	9%[15.4 µM]	0%	-22	8
Cc1cc(/C=N/NC(N)=S)c(C)n1-c1ccc(Cl)c(Cl)c1	-105*	17%	-2%[15.4 µM]	3%	9	-16
CC(OC(=O)/C=C/c1cccs1)C(=O)Nc1ccc(C(N)=O)cc1 (stereo not given)	2	4%	-40%	2%	-3	nt
COC(=O)/C=C\C(=O)OC	-7	nt	nt	nt	nt	nt
Cc1ccc(N2C(=O)/C(=C/c3cccnc3)SC2=S)cc1	-8	3%	4%[15.4 µM]	-2%	-3	0
O=C1Nc2ccc(NS(=O)(=O)c3cccs3)c3cccc1c23	nt	-3%	14%	-2%	4	-56*
Cn1c(SCc2nnc(-c3ccc(F)cc3)o2)nnc1C1COc2ccccc2O1 (stereo not given)	9	5%	15%	2%	-8	0
COc1cccc(NC(=O)c2ccc(-c3ccc([N+](=O)[O-])cc3)o2)c1	-2	-12%	-12%	2%	-5	0
CCC(Oc1ccccc1)C(=O)Nc1ncc([N+](=O)[O-])s1 (stereo not given)	-13	-19%	10%	2%	-88*	13
O=C(Nc1nc(-c2cccs2)c(C(=O)C(F)(F)F)s1)c1ccccc1	nt	?	33%	9%	-3	1
Fc1ccc2cnc(CCO[C@H]3CCCCO3)cc2c1	nt	2%	-38%	nt	-1	nt
COC(=O)Oc1nsnc1N1CCOCC1	0	-1%	?	0%	3	-1
Fc1ccc(-c2csc3ncnc(N4CCN(c5ccccc5)CC4)c23)cc1	-65*	-14%	6%	-1%	-15	0
COc1cc(OC)c(NC(=O)C2=C(C)C(=O)OC23CCCCCC3)cc1Cl	-38	nt	nt	0%	nt	nt
COc1ccccc1NS(=O)(=O)c1cc(NC(=O)c2ccc(Cl)nc2)ccc1Cl	-19	32µM*	1%[15.4 µM]	0%	-23	-3
SMILES	RXFP1 antagonist	gsp antag	gsp ag	RXFP1 ag	Giardia kill	FBPA coupling cs
NS(=O)(=O)c1cccc(C(=O)N2CCCc3ccccc32)c1	-3	nt	-59%	nt	nt	nt
C=CCN1C[C@H](C(=O)N(CCCN(C)C)C(=O)NCC)C[C@@H]2c3cccc4[nH]cc(c34)C[C@H]21	-9	nt	nt	nt	nt	nt
CC(=O)NCCCC[C@H](NC(=O)OC(C)(C)C)C(=O)Nc1ccc2c(C(F)(F)F)cc(=O)oc2c1	nt	nt	nt	nt	nt	0
Cn1ncc([N+](=O)[O-])c1C(=O)N/N=C/c1ccc(F)cc1	nt	-13%	2%	5%	3	2
NC(Cc1cc(I)c(Oc2cc(I)c(O)c(I)c2)c(I)c1)C(=O)O (stereo not given)	nt	nt	nt	nt	nt	12
O=C(CN1CCN(C(=O)c2ccc(-c3nc4ccccc4s3)o2)CC1)Nc1ccccc1Cl	-38	18µM*	-4%[15.4 µM]	0%	1	nt
c1cc2c3c(cccc3c1)C(N1CCOCC1)=N2	-8	-12%	16%[15.4 µM]	2%	-4	-51*
COc1cccc2c1CCc1c-2nc2ccccc2c1C(=O)O	-19	-13%	1%	5%	?	-33*
O=C(N/N=C/c1ccc([N+](=O)[O-])o1)c1cc(-c2ccc(-c3ccccc3)cc2)nc2ccccc12	-5	22%	-27%	0%	-98*	-4
COc1ccc(/C(=N/OC(C)=O)c2nccc3cc(OC)c(OC)cc23)cc1OC	1	-3%	1%	-3%	22	-32*
O=C1C=CC(=O)c2c(O)c(N3CCN(CCOCCO)CC3)c(Br)c(O)c21	-105*	25µM*	?	nt	14	nt
O=C(CSc1ccccn1)Nc1cccc2ccccc12	-4	-28%	17%[15.4 µM]	1%	11	-77*
O=C1C2=C(c3ccccc31)[N+](=O)[C@@H]1CCCC[C@@H]1N2[O-]	-3	4%	?	2%	-8	-45*
O=C(Nc1cccnc1)c1ccc([N+](=O)[O-])s1	8	-6%	2%	1%	-87*	nt
NCCCC(N)CC(=O)NCC1NC(=O)C(CO)NC(=O)C(N)CNC(=O)C(C2CCN=C(N)N2)NC(=O)C(=CNC(N)=O)NC1=O (stereo not given)	-13	nt	nt	nt	nt	nt
CCC(C(=O)N1CCN(c2ccccc2)CC1)n1nc(C)c2sc3ccccc3c2c1=O (stereo not given)	-13	nt	nt	-2%	nt	nt

Screening data as filed in PubChem.
